Bioassay records: PubChem BioAssay, National Center for Advancing Translational Sciences (NCATS)
Rhodamine fluor = qHTS Assay for Spectroscopic Profiling in Rhodamine Spectral Region; 59,000 compounds, 0.05% hits; Rhodamine-region fluorescence, 547/598 nm, Tris buffer; hits give high values; max dye-equivalent concentration, M; in the data active = max dye-equivalent concentration above about 11 nM; inconclusive = between about 1.1 nM and that limit
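qHTS spectral profiling of compounds without any target or enzyme present, in pH 8.0 Tris buffer; plates were read after a 15-minute room-temperature incubation using the rhodamine-region filter set.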
TexasRed autofl = qHTS Assay for Spectroscopic Profiling in Texas Red Spectral Region; Compound fluorescence, Texas Red channel, 547/618 nm; hits give high values; max dye-equivalent concentration, M; 59,000 compounds, 0.06% hits; AID 587, 2007; in the data active = max dye-equivalent concentration above about 10 nM; inconclusive = between about 1.1 nM and that limit
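Fluorescence at ex 547/em 618 nm, normalized against an on-plate Texas Red standard series to give dye-equivalent concentration per compound concentration. Buffer 100 mM Tris, pH 8.0; 15 min RT incubation before CCD imaging.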
Resorufin fluor = qHTS Assay for Spectroscopic Profiling in Resorufin Spectral Region; 59,000 compounds, 0.04% hits; Compound fluorescence, resorufin region 547/598 nm, buffer; hits give high values; AID 588, 2007; max dye-equivalent concentration, M
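Dye-equivalent concentration values derive from comparing each well's 547/598 nm fluorescence against resorufin standards included on every plate. Incubation was 15 min at room temperature in 100 mM Tris, pH 8.0.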
Fluorescein fluor = qHTS Assay for Spectroscopic Profiling in Fluorescein Spectral Region; max fluorescein-equivalent concentration, M; Compound autofluorescence, 480/540 nm, fluorescein-equivalent; hits give high values; AID 593, 2007; 59,000 compounds, 0.91% hits; in the data active = max fluorescein-equivalent concentration above about 10 nM; inconclusive = between about 1.1 nM and that limit
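Library compounds, added at multiple concentrations to pH 8.0 Tris buffer (100 mM), incubate 15 min at room temperature before CCD imaging at 480 nm excitation and 540 nm emission.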
A647 autofl = qHTS Assay for Spectroscopic Profiling in A647 Spectral Region. AID 592, 2007. 59,000 tested, under 10 active. max dye-equivalent concentration, M. Compound fluorescence, A647 channel (570/671 nm), Tris buffer;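 also: values scaled relative to a standard on each plate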
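Tris 100 mM pH 8.0; cpd + A647 stds pin-transferred; 15 min RT; CCD imager, ex 570/em 671. Output = A647-equivalent conc. per cpd conc.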
A488 fluor = qHTS Assay for Spectroscopic Profiling in A488 Spectral Region; compound autofluorescence, A488 spectral region, dye equivalency; Compound Type: qHTS ECL - MLSMR; max dye equivalency, M; 59,000 compounds, 0.1% hits; AID 591, 2007
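Readout is A488 dye-equivalent concentration, calibrated by a per-plate six-point Alexa 488 series. Compounds in 100 mM Tris buffer pH 8.0 were incubated 15 min at room temperature. Plates were imaged using 480 nm excitation/540 nm emission filters.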
Active calls of the source: *; i = inactive; ? = inconclusive. Most compounds without a hit are left out; they make up all but 0.9% or so of the library. Unless noted, no rule for the calls is given here.

SMILES	Rhodamine fluor	TexasRed autofl	Resorufin fluor	Fluorescein fluor	A647 autofl	A488 fluor
N#Cc1c(N)sc2c1CCCCCC2	i	i	i	i	1e-09	i
CN[C@@H](CC(C)C)C(=O)N[C@@H]1C(=O)N[C@H](CC(N)=O)C(=O)N[C@H]2C(=O)N[C@H]3C(=O)N[C@H](C(=O)N[C@H](C(=O)O)c4cc(O)cc(O)c4-c4cc3ccc4O)[C@H](O)c3ccc(c(Cl)c3)Oc3cc2cc(c3O[C@@H]2O[C@@H](CO)[C@@H](O)[C@@H](O)[C@H]2O[C@H]2C[C@](C)(N)[C@H](O)[C@H](C)O2)Oc2ccc(cc2Cl)[C@@H]1O	i	i	i	?	3.9e-08	i
NC(=O)N1c2ccccc2C=Cc2ccccc21	i	i	i	?	3.8e-08	i
COc1ccc(N=c2oc3cc(O)ccc3cc2C(=O)NCC2CCCO2)cc1 (stereo not drawn)	i	i	i	i	1.4e-09	i
O=C1CCN2C=Nc3cccc4ccc1c2c34	i	i	i	2.8e-06M*	5.7e-09	1.5e-07M*
Cc1ccc(N2C(=O)c3cccc4c(N5CCN(C)CC5)ccc(c34)C2=O)c2cccnc12	i	i	i	2.6e-08M*	1e-09	?
O=C(CCc1ccc(O)cc1)c1c(O)cc(O)cc1O[C@@H]1O[C@@H](CO)[C@@H](O)[C@@H](O)[C@H]1O	i	i	i	i	4.3e-09	i
CC1=C(C#N)C(=O)OC(C)(C)C1	i	i	i	5e-08M*	1e-09	?
Cc1ccnn2c(-c3ccccc3)c3c(=O)n(C)c(=O)n(C)c3c12	i	i	i	1.2e-08M*	9.5e-09	i
NC(=O)c1ncn([C@@H]2O[C@@H](CO)[C@@H](O)[C@H]2O)n1	i	?	i	?	2.6e-09	i
Cn1c2ccccc2c(=O)n2c(=O)c3ccccc3cc12	i	i	i	3.9e-08M*	3.6e-09	?
CCCn1c(O)c(CN2CCCCC2)c(C)c(C#N)c1=O	i	?	i	1.5e-08M*	1.4e-09	i
C=C(CO)[C@H]1Cc2c(ccc3c(=O)c4c(oc23)COc2cc(OC)c(OC)cc2-4)O1	i	i	i	?	1.8e-08	i
CCN(CC)c1nc2ccccc2nc1C(C#N)C(=O)NCCc1ccccc1 (stereo not drawn)	i	?	i	1.1e-07M*	1.5e-08	?
CC(=O)OCC(=O)NCc1ccc2c(c1)OCO2	i	i	i	?	4e-08	i
Nc1c(S(=O)(=O)O)cc(Nc2cccc(S(N)(=O)=O)c2)c2c1C(=O)c1ccccc1C2=O	i	?	i	?	1e-09	i
Cn1c(CN2CCCCC2)c(C#N)c2ccccc21	i	i	i	2.5e-08M*	1e-09	i
COc1cc2c(cc1OC)CN(C(=O)CSc1nc(N)c(C#N)cc1C#N)CC2	i	?	i	1.9e-08M*	1.5e-09	i
